MCL1-BIM inh – disrupts human MCL1 binding to BIM-BH3 peptide; GST-MCL1 / FITC-Bim-BH3 fluorescence polarization; inhibition, % at 10.9 µM; hit rate 0.68% among 320,000; AID 2057;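 active means inhibition above the mean inhibition of all tested compounds plus 3 SD, set per campaign, cut at about 40% in these data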;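 further: 0% = DMSO wells and 100% = unlabeled Bim-BH3 peptide control; higher means more loss of mP so more displacement of Bim peptide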
Target sequence (Q07820 whole entry, looked up): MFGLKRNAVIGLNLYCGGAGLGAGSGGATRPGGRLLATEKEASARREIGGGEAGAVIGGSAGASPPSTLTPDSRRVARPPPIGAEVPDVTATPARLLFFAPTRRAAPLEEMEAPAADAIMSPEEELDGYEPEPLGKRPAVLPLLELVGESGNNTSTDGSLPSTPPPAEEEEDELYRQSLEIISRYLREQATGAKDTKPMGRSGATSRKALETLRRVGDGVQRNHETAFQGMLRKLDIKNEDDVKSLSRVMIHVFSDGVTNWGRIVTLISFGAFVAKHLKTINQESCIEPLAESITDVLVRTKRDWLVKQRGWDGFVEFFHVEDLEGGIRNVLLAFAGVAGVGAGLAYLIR
Keap1 Nrf2 FP – inhibitors of human Keap1-Nrf2 protein-protein interaction. Q14145. Keap1 Kelch-Nrf2 peptide fluorescence polarization, 1536-well. inhibition, % at 9.4 µM. hit rate 0.15% among 340,000; in the data active means inhibition above about 12%;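 further: human Keap1 Kelch domain with fluorescein labeled Nrf2 9mer peptide probe; 0% = neutral control wells and 100% = peptide positive control; higher means more block of Keap1 binding to Nrf2 peptide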
GLD-1 RNA inh – GLD-1-TGE RNA interaction inhibition (C. elegans) | Q17339 | purified GLD-1 + fluorescein TGE RNA, fluorescence polarization | inhibition, % at 5.96 µM | hit rate 0.44% among 320,000 | AID 2280;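 active means percent inhibition above a per-plate cutoff, the plate mean of test compounds plus 3 SD, cut at about 30% in these data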;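 further: 0% = DMSO wells with GLD-1 and probe and 100% = wells lacking GLD-1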
BCLXL inh – inhibitors of human Bcl-xL; AID 2129; hit rate 0.7% among 320,000; inhibition, % at 10.9 µM; GST-Bcl-xL / FITC-Bim BH3 peptide fluorescence polarization;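 active means inhibition above the mean of all tested compounds plus 3 SD, cutoff set per campaign, cut at about 30% in these data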;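 further: 0% = DMSO wells and 100% = unlabeled Bim-BH3 peptide competitor; inhibitors lower millipolarization by displacing the labeled peptide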
Target sequence (Q07817 whole entry, looked up): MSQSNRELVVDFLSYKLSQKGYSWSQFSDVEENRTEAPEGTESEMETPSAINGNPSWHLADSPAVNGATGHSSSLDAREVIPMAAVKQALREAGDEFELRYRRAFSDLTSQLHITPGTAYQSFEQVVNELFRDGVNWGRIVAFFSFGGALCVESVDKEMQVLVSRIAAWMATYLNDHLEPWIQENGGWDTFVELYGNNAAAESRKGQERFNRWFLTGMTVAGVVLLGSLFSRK
C-LANA FP – blocks KSHV LANA C-terminal domain binding to DNA. inhibition, % at 9 µM. hit rate 0.078% among 340,000. AID 504423. MBP-C-LANA/FAM-LBS DNA binding, fluorescence polarization;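 active means highest replicate inhibition at or above 60% at 9 µM, even if other replicates fall short; inactive means all replicates below 60% inhibition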;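 further: 0% = neutral control wells and 100% = 4 µM acridine orange control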
E coli Lon inh – inhibitors of E. coli Lon protease; P0A9M0; purified E. coli Lon protease, fluorescence polarization; AID 602123; inhibition, % at 7.94 µM; hit rate 0.42% among 360,000; in the data active means inhibition above about 13%, passing the limit was not always enough;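 further: 0% = enzyme with probe and DMSO and 100% = no enzyme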
GLD1 RNA confirm – GLD-1 TGE RNA interaction inhibition, confirmation; shares compounds with GLD-1 RNA inh; GLD-1/FL-TGE RNA fluorescence polarization, biochemical; inhibition, % at 5.96 µM; hit rate 10% among 550; AID 2459;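 active means average inhibition across triplicates above the hit cutoff set in the primary screen, cut at about 32% in these data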;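 further: 0% = GLD-1 with RNA probe and DMSO and 100% = wells lacking GLD-1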
Starred values were filed as active, the others as inactive; x = no result shown. Rows were chosen to be rich in hits. Some 1.3% of all compounds tested hit in one or more screens of this group.

SMILES | MCL1-BIM inh | Keap1 Nrf2 FP | GLD-1 RNA inh | BCLXL inh | C-LANA FP | E coli Lon inh | GLD1 RNA confirm
C=CCc1cccc(/C=N/n2c(C)nnc2C)c1O | 29 | 0 | 31* | 24 | 12 | -7 | 35*
CC(C)c1ccc(/C=N/n2nnnc2Nc2ccccc2)cc1 | 40 | -6 | 49* | 43* | -1 | -3 | -10
CCOC(=O)N(C)c1c(CC)nc2c(OCc3ccc(Cl)cc3Cl)cccn12 | x | x | x | x | x | -3 | x
CC(CCC(C)C(C)(C)C)[C@@H]1CC[C@H]2C3C[C@H](OS(O)(=S)=S)[C@H]4C[C@H](OS(O)(=S)=S)[C@@H](OS(O)(=S)=S)C[C@]4(C)[C@H]3CC[C@]12C (stereo partly specified) (tested in a mixture with another compound) | x | 84* | 85* | x | 123* | 36* | 72*
COc1cc(/C=N/NS(=O)(=O)c2ccc(C)c([N+](=O)[O-])c2)cc([N+](=O)[O-])c1O | 5 | 0 | -5 | 5 | 0 | 4 | x
CCc1c(C)sc(NC(=O)OC)c1C(=O)N1CCCCC1 | 41* | 0 | 33* | 37* | 4 | 14 | 7
COc1cc(C)ccc1OCc1cc(C(=O)NC(c2ccccn2)C(F)(F)F)no1 (stereo unspecified) | x | x | x | x | x | 0 | x
O=C(COC(=O)/C=C/c1cccc(Cl)c1)Nc1ccccc1-c1ccccc1 | 5 | x | 47* | -1 | x | x | -2
CCN(Cc1ccccc1)C(=O)CCS(=O)(=O)c1ccc2c(c1)n(C)c(=O)c(=O)n2C | 6 | -2 | 46* | 5 | -1 | 6 | 1
O=C(Nc1ccc(Br)cc1Br)Nc1cccc2[nH]c([C@@H]3O[C@H](CO)[C@@H](O)[C@H](O)[C@H]3O)nc12 | x | x | x | x | x | -6 | x
CCc1nnc(NC(=O)C(CC)CC)s1 | 7 | -6 | 1 | 3 | 1 | 1 | x
Cc1ccc(C2=Nc3ccccc3NC(C)(c3ccc(C)o3)C2)o1 (stereo unspecified) | 36 | 1 | 44* | 40* | 1 | 14 | -2
COc1cccc(-c2ccc(C3=CC(=O)CC(C)(C)C3=O)cc2)c1OC | x | x | x | x | x | -4 | x
O=C(CSc1ccc(-c2ccco2)nn1)NCc1ccccc1Cl | 41* | -7 | 34* | 42* | -2 | 2 | -7
CN(Cc1ccc(Cl)cc1Cl)C(=O)C1CSC2(C)CCC(=O)N12 (stereo unspecified) | x | x | x | x | x | -9 | x
CCNC(=O)N1c2ccc(OC)cc2C(C)=CC1(C)C | -2 | -1 | 70* | 52* | 1 | 14 | -4
Nc1c(NCCC2=CCCCC2)c(=O)[nH]c(=O)n1Cc1ccccc1 | 41* | 0 | 48* | 42* | 7 | 7 | -2
O=C1CS/C(=N\N=C\c2ccco2)N1c1ccccc1 | 21 | 2 | -3 | 7 | 0 | -3 | x
CC(C)N(Cc1nccn1C)C(=O)CC1C(=O)NCCN1Cc1ccc(F)c(F)c1 (stereo unspecified) | 26 | 1 | 38* | 25 | 3 | 16 | 2
O=c1c2ccccc2sn1-c1ccccc1 | 18 | -88 | 6 | -30 | -2 | 17 | x
Cn1c(=O)c2cc(NCc3ccccc3)nnc2n(C)c1=O | 44* | 1 | 32* | 46* | 2 | -2 | 5
COc1ccc(Nc2ccc(N3C(=O)CC(C)C3=O)cc2[N+](=O)[O-])cn1 (stereo unspecified) | 42* | 0 | 38* | 42* | 0 | 5 | 13
CCN(C[C@H]1N[C@@](Cc2ccccc2)(C(=O)OC)[C@H]2C(=O)N(C)C(=O)[C@@H]12)C(=O)c1ccc(C)cc1 | x | -3 | 4 | x | -2 | 0 | x
Cc1cccc(N2CCN(C(=O)C3COc4ccccc4O3)CC2)c1C (stereo unspecified) | 0 | -6 | 100* | 0 | -2 | 7 | 0
C[C@@H]1CC(=O)[C@H]2CC(CO)=CCC[C@@H]2[C@@]1(C)CC/C(=C/CO)CO | 0 | -2 | 80* | 4 | -5 | -11 | 3
SMILES | MCL1-BIM inh | Keap1 Nrf2 FP | GLD-1 RNA inh | BCLXL inh | C-LANA FP | E coli Lon inh | GLD1 RNA confirm
CCOC(=O)CNc1c(-c2ccc(OC)cc2)nc2ccc(Cl)cn12 | 18 | 0 | 37* | 16 | 4 | 3 | 20
O=C1CS/C(=N/N=C/c2cccs2)N1Cc1ccc(F)cc1 | -1 | x | 1 | -6 | x | -2 | x
COc1cc(/C=C2\CCCc3c2nc2ccccc2c3C(=O)O)cc(Br)c1O | 8 | -1 | 4 | 7 | 0 | -5 | x
O=C(Nc1sc2c(c1C(=O)O)CCC2)c1ccccc1 | 19 | -4 | 49* | 12 | 4 | 0 | 2
CCc1nc2c(OCC(=O)c3ccc(F)cc3)cccn2c1N(C)C(=O)c1ccc(OC)cc1 | x | x | x | x | x | 0 | x
O=C(CCCN1C(=O)/C(=C\c2ccccc2)SC1=S)Nc1ccc(O)cc1C(=O)O | 5 | -7 | -1 | 4 | -1 | -8 | x
Cc1ccc2oc(=O)c3cnn(CC(=O)NCCN(C)C)c3c2c1 | -5 | -2 | 3 | -1 | -1 | -10 | x
c1coc(-c2cc(C3CCNCC3)[nH]n2)c1 | 6 | -1 | 9 | 2 | 0 | 0 | x
COc1ccc2ccccc2c1C=NN1CCCCC1 | x | x | x | x | x | 16 | x
Cc1ccc(C(=O)N2CCOCC2)cc1[N+](=O)[O-] | -4 | -1 | -5 | 3 | -2 | -2 | x
C=C(C)CSc1nc2nc(C)cc(C)n2n1 | 35 | -2 | 35* | 29 | 1 | -8 | -7
CCc1ccc(OCC(O)Cn2c(N3CCCCC3)nc3c2c(=O)[nH]c(=O)n3C)cc1 (stereo unspecified) | -1 | -4 | 36* | 3 | 0 | -4 | -3
Cc1cc(S(=O)(=O)NC(=O)[C@H]2O[C@@H](n3cnc4c(N)ncnc43)[C@H](O)[C@@H]2O)ccc1Br | x | x | x | x | x | 5 | x
Cc1c(C(=O)N2CCC3(CC2)CC(=O)c2ccccc2O3)cccc1[N+](=O)[O-] | 0 | 1 | 44* | -1 | 1 | -10 | -4
CCOC(=O)c1c(C)nc2sc3c(=O)n(-c4ccc(C(C)=O)cc4)cnc3c2c1-c1ccc(OC)cc1 | 28 | 3 | 43* | 31* | 1 | -3 | 0
O=C(O)CC/C(=C\c1ccc(Cl)c([N+](=O)[O-])c1)c1nc2ccccc2s1 | 6 | -1 | -8 | 8 | 1 | 1 | x
COc1ccc(NC(=O)Nc2cccs2)cn1 | x | -4 | x | x | 2 | 4 | x
N#Cc1c(NCCO)nc(NCc2ccccc2)c2c1CCN(Cc1ccccc1)C2 | 50* | x | 36* | 46* | x | x | 6
